In general, AC50 refers to the midpoint of the concentration-response curve, whichever way the signal moves.

Outcome and AC50 data for nine compounds are collected here from PubChem BioAssay (EPA / NIEHS).

Experiment [1] in a line: CLD_ACTIN_6hr: CellzDirect (CLD) Gene Expression Assay for Baseline Control (Actin) at 6 hours (AID 2283676).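 Note: active means increased actin mRNA relative to DMSO vehicle.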 Put shortly: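 Primary human hepatocytes dosed with fresh chemical solutions (vehicle 0.2% DMSO), harvested at 6 h. Actin mRNA quantified by quantitative nuclease protection assay with chemiluminescent read-out, as background control relative to DMSO.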
Experiment [2] is described as follows: CCTE_Padilla_ZF_144hpf_TERATOSCORE: (Legacy) CCTE's 144 Hour Post-fertilization zebrafish Assay Teratoscore, Padilla Lab (AID 2283679; active = hit-call score of the fitted dose curve at least 0.9, where 1 is the maximum; inactive = score below 0.9;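 for AC50: zebrafish embryos with chorions exposed by immersion from 6-8 hpf to 5 dpf with daily renewal; teratogenicity score from eye scoring of death hatching and malformations at 144 hpf; higher score means more developmental defects relative to DMSO baseline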). In a few lines: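 Larvae scored by eye at 144 hpf for death, hatching and malformations after a day in clean Hanks'. Before that, daily-renewed exposure at 80 uM (0.4% DMSO, 26C) from roughly 6-8 hpf through 5 dpf, 4 embryos per chemical.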

Read-out in experiment [3]: Cytochrome P450 3A4 (Homo sapiens) (UniProt P08684)
The experiment is described as follows: CLD_CYP3A4_6hr: CellzDirect (CLD) Gene Expression Assay for xenobiotic metabolism (CYP3A4) at 6 hours (AID 2283680). In a few lines: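 Primary human hepatocytes (two donor preparations) dosed; CYP3A4 mRNA harvested at 6 h and quantified by qNPA chemiluminescence. Gain of signal fitted against 0.2% DMSO vehicle; cytotoxicity flagged by phase-contrast morphology.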

Read-out in experiment [4]: Glyceraldehyde-3-phosphate dehydrogenase (Homo sapiens) (UniProt P04406)
The experiment is described as follows: CLD_GAPDH_6hr: CellzDirect (CLD) Gene Expression Assay for Baseline Control (Glyceraldehyde 3-phosphate dehydrogenase) at 6 hours (AID 2283681).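 Note: active means increased signal relative to DMSO vehicle.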 In a few lines: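 Primary human hepatocytes from two donor preparations, dosed at multiple concentrations with 0.2% DMSO vehicle; GAPDH mRNA measured 6 h after dosing by chemiluminescent quantitative nuclease protection assay (qNPA) on denatured lysates. Serves as background control; cytotoxicity annotated by morphology.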

Read-out in experiment [5]: xenobiotic metabolism (CYP1A2), CYP1A2 (gene 1544)
Nature of the experiment: CLD_CYP1A2_24hr: CellzDirect (CLD) Gene Expression Assay for xenobiotic metabolism (CYP1A2) at 24 hours (AID 2283683). Put shortly:
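Primary human hepatocytes from two donor preparations dosed daily with multiple concentrations of chemical, 0.2% DMSO vehicle. CYP1A2 mRNA at 24 h quantified by qNPA chemiluminescence; gain of signal analyzed relative to DMSO. Cytotoxicity flagged by phase-contrast morphology.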

Read-out in experiment [6]: Cytochrome P450 2B6 (Homo sapiens) (UniProt P20813)
Nature of the experiment: CLD_CYP2B6_24hr: CellzDirect (CLD) Gene Expression Assay for xenobiotic metabolism (CYP2B6) at 24 hours (AID 2283686). In a few lines:
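Primary human hepatocytes dosed daily for two days with fresh solutions, harvested at 24 hours; mRNA induction quantified by qNPA chemiluminescence, gain of signal vs 0.2% DMSO vehicle. Cytotoxicity annotated from phase-contrast morphology.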

Read-out in experiment [7]: Cytochrome P450 3A4 (Homo sapiens) (UniProt P08684)
The experiment is described as follows: CLD_CYP3A4_24hr: CellzDirect (CLD) Gene Expression Assay for xenobiotic metabolism (CYP3A4) at 24 hours (AID 2283689). Put shortly: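 Primary human hepatocytes from two donors dosed daily with fresh compound for two days, 0.2% DMSO vehicle. CYP3A4 mRNA at 24 hr by qNPA chemiluminescence; gain-of-signal fit versus DMSO, cytotoxicity flagged by morphology.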

Read-out in experiment [8]: alkyl and aryl transferase (GSTA2), GSTA2 (gene 2939)
The experiment is described as follows: CLD_GSTA2_24hr: CellzDirect (CLD) Gene Expression Assay for alkyl and aryl transferase (GSTA2) at 24 hours (AID 2283693). Put shortly:
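Primary human hepatocytes (two donor preparations) dosed daily for two days with chemicals at multiple concentrations (vehicle 0.2% DMSO); GSTA2 mRNA at 24 h measured by qNPA chemiluminescence, gain-of-signal versus DMSO.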

Read-out in experiment [9]: ABC Transporter (ABCB1), ABCB1 (gene 5243)
Nature of the experiment: CLD_ABCB1_48hr: CellzDirect (CLD) Gene Expression Assay for ABC Transporter (ABCB1) at 48 hours (AID 2283695).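 For AC50: potency for induction meaning increase of mRNA over DMSO vehicle.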 Put shortly: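 Primary human hepatocytes from two donor preparations dosed daily on two consecutive days with 0.2% DMSO vehicle. Harvest at 48 h. ABCB1 mRNA quantified by qNPA with chemiluminescence and fitted for gain of signal versus DMSO.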

Read-out in experiment [10]: Cytochrome P450 2B6 (Homo sapiens) (UniProt P20813)
The experiment is described as follows: CLD_CYP2B6_48hr: CellzDirect (CLD) Gene Expression Assay for xenobiotic metabolism (CYP2B6) at 48 hours (AID 2283699).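 Note: actives raise transcript level above DMSO so potency reflects induction.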 In a few lines: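 Primary human hepatocytes dosed daily for two days over multiple concentrations, 0.2% DMSO vehicle; CYP2B6 mRNA quantified at 48 h by qNPA chemiluminescence. Induction fitted as gain of signal versus DMSO; cytotoxicity annotated by morphology.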

Read-out in experiment [11]: Cytochrome P450 2B6 (Homo sapiens) (UniProt P20813)
Nature of the experiment: CLD_CYP2B6_6hr: CellzDirect (CLD) Gene Expression Assay for xenobiotic metabolism (CYP2B6) at 6 hours (AID 2283677).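 Note: actives raise CYP2B6 transcript above DMSO baseline so AC50 marks an inducer.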 Put shortly: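 Primary human hepatocytes dosed with chemicals at multiple concentrations, vehicle 0.2% DMSO; CYP2B6 mRNA induction measured 6 h after dosing by quantitative nuclease protection assay with chemiluminescence, gain of signal fitted relative to DMSO.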

Read-out in experiment [12]: HMG-CoA synthase (HMGCS2), HMGCS2 (gene 3158)
The experiment is described as follows: CLD_HMGCS2_6hr: CellzDirect (CLD) Gene Expression Assay for HMG-CoA synthase (HMGCS2) at 6 hours (AID 2283682).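 Note: actives raise HMGCS2 transcript above the 0.2% DMSO vehicle baseline.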 Put shortly:
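Primary human hepatocytes dosed daily with fresh chemical, 0.2% DMSO vehicle; HMGCS2 mRNA measured at 6 h by qNPA chemiluminescence. Gain of signal fitted against DMSO; cytotoxicity flagged from phase-contrast morphology.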

Read-out in experiment [13]: ABC Transporter (ABCB1), ABCB1 (gene 5243)
The experiment is described as follows: CLD_ABCB1_24hr: CellzDirect (CLD) Gene Expression Assay for ABC Transporter (ABCB1) at 24 hours (AID 2283684). In a few lines:
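Primary human hepatocytes, two donor preparations, dosed daily with fresh solutions; vehicle 0.2% DMSO; harvested at 24 h. ABCB1 mRNA measured by quantitative nuclease protection assay (chemiluminescence); morphology-based cytotoxicity annotated.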

Read-out in experiment [14]: Glyceraldehyde-3-phosphate dehydrogenase (Homo sapiens) (UniProt P04406)
Nature of the experiment: CLD_GAPDH_24hr: CellzDirect (CLD) Gene Expression Assay for Baseline Control (Glyceraldehyde 3-phosphate dehydrogenase) at 24 hours (AID 2283692). Put shortly: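 Primary human hepatocytes (two donor preparations) dosed daily for two days, 0.2% DMSO vehicle; GAPDH mRNA measured at 24 h by qNPA chemiluminescence as a background control, gain-of-signal fitted against DMSO.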

Read-out in experiment [15]: sulfotransferase (SULT2A), SULT2A1 (gene 6822)
The experiment is described as follows: CLD_SULT2A_24hr: CellzDirect (CLD) Gene Expression Assay for sulfotransferase (SULT2A) at 24 hours (AID 2283694). In a few lines: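 Primary human hepatocytes from two donor preparations were dosed daily with fresh solutions, vehicle 0.2% DMSO. At 24 h, lysates went to quantitative nuclease protection (qNPA) with S1 digestion and chemiluminescent readout. Cytotoxicity was annotated from phase-contrast morphology.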

Read-out in experiment [16]: glucuronosyltransferase (UGT1A1), UGT1A1 (gene 54658)
The experiment is described as follows: CLD_UGT1A1_24hr: CellzDirect (CLD) Gene Expression Assay for glucuronosyltransferase (UGT1A1) at 24 hours (AID 2283696). Put shortly: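 Primary human hepatocytes from two donor preparations were dosed (0.2% DMSO vehicle) and harvested at 24 h; UGT1A1 mRNA induction was quantified by chemiluminescent qNPA, fitted as gain relative to DMSO.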

Read-out in experiment [17]: Cytochrome P450 2C19 (Homo sapiens) (UniProt P33261)
Nature of the experiment: CLD_CYP2C19_48hr: CellzDirect (CLD) Gene Expression Assay for xenobiotic metabolism (CYP2C19) at 48 hours (AID 2283700).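 Note: fitted upward so actives raise CYP2C19 mRNA above the 0.2% DMSO vehicle.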 Put shortly: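 Primary human hepatocytes (two donor preparations) dosed daily for two days, harvested at 48 h; CYP2C19 mRNA induction measured by qNPA chemiluminescence. Gain-of-signal fitted relative to 0.2% DMSO vehicle as baseline.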

Read-out in experiment [18]: Cytochrome P450 2C19 (Homo sapiens) (UniProt P33261)
Nature of the experiment: CLD_CYP2C19_24hr: CellzDirect (CLD) Gene Expression Assay for xenobiotic metabolism (CYP2C19) at 24 hours (AID 2283687).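 Note: activity means mRNA induction above DMSO vehicle baseline.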 In a few lines:
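Primary human hepatocytes (two donor preparations) dosed daily with fresh test chemical in 0.2% DMSO vehicle; CYP2C19 mRNA induction measured at 24 h by quantitative nuclease protection assay with chemiluminescence, fitted for gain of signal versus DMSO.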

Read-out in experiment [19]: Broad substrate specificity ATP-binding cassette transporter ABCG2 (Homo sapiens) (UniProt Q9UNQ0)
The experiment is described as follows: CLD_ABCG2_24hr: CellzDirect (CLD) Gene Expression Assay for ABC Transporter (ABCG2) at 24 hours (AID 2283685). In a few lines: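 Primary human hepatocytes were dosed daily with ToxCast chemicals at multiple concentrations (vehicle 0.2% DMSO). ABCG2 mRNA was measured at 24 h by qNPA chemiluminescence; induction was scored as gain of signal versus DMSO.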

Records with an inconclusive call do not appear. Calls of active or inactive are those of the source. Rule for the calls, unless noted: active = hit-call score of the fitted dose curve at least 0.9, where 1 is the maximum; inconclusive = response in the unintended direction; inactive = score below 0.9.

Sequence of Glyceraldehyde-3-phosphate dehydrogenase (Homo sapiens) (P04406 whole entry, looked up): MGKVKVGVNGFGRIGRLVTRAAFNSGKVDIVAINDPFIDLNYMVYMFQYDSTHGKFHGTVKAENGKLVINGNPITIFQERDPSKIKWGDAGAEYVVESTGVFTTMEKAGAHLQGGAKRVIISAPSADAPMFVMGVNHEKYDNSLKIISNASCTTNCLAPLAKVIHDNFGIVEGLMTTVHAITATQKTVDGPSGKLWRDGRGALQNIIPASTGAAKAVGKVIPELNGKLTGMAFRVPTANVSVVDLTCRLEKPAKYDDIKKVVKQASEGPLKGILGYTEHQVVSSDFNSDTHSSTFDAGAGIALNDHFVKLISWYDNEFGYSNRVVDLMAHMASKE
Sequence of Cytochrome P450 2C19 (Homo sapiens) (P33261 whole entry, looked up): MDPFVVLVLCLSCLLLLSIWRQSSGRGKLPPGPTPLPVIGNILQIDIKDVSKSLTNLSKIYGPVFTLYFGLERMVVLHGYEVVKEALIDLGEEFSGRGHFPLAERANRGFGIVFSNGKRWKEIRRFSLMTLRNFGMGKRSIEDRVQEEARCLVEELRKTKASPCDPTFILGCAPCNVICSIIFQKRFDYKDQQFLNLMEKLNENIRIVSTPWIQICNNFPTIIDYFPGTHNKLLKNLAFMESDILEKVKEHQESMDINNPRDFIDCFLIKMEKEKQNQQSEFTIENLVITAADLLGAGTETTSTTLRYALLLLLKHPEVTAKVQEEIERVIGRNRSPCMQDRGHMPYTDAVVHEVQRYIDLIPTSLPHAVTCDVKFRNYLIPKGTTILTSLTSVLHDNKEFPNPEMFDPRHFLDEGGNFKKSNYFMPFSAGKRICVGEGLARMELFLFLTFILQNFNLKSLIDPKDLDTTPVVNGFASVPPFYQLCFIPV
Sequence of Cytochrome P450 3A4 (Homo sapiens) (P08684 whole entry, looked up): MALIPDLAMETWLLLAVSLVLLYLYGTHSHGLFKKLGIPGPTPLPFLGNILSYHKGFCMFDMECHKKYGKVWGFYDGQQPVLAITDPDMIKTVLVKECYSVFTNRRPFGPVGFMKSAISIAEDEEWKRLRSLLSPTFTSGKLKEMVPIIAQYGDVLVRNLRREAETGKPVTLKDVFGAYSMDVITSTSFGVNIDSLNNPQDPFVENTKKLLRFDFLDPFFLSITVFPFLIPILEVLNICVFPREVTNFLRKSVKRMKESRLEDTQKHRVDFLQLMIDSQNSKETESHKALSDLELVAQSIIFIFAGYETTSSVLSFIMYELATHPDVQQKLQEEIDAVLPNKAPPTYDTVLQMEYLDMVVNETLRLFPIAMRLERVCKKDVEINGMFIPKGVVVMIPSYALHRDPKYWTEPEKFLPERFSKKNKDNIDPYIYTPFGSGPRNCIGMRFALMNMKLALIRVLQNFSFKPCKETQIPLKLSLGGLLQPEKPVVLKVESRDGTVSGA
Sequence of Broad substrate specificity ATP-binding cassette transporter ABCG2 (Homo sapiens) (Q9UNQ0 whole entry, looked up): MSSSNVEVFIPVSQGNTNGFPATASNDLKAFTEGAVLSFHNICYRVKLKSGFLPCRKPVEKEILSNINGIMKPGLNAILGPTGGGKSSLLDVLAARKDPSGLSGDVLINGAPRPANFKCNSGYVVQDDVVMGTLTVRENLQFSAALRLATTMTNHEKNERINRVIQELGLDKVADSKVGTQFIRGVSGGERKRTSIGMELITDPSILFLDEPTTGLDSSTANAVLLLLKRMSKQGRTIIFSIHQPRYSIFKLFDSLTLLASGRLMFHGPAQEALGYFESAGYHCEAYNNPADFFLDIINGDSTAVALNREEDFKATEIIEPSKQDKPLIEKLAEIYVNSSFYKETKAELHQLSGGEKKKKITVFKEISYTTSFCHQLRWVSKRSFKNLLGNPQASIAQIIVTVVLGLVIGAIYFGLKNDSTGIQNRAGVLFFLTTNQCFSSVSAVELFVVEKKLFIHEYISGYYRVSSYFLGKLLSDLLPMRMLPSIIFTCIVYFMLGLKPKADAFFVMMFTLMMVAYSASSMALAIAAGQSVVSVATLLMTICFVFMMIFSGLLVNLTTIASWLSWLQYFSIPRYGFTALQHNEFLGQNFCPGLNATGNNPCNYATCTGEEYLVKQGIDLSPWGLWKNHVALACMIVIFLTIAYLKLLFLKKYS

On to `CCOP(=S)(Oc1cnc(C(C)(C)C)nc1)OC(C)C` (configuration not stated), for which the call in [1], in experiment [4] and in experiment [8] was inactive. The AC50 in experiment [2] is 16.8 µM (active); in experiment [3], 1.89 µM (active); in experiment [5], 6.43 µM (active); in experiment [6], 2.05 µM (active); in [7], 0.464 µM (active); in experiment [9], 4.38 µM (active). Moreover, in experiment [10], the AC50 was 0.427 µM (active).

`Nc1nc(N)nc(NC2CC2)n1`: the result in experiment [1], in [11], in [2], in [4], in experiment [12] and in experiment [5] was inactive. The call in [13], in experiment [7], in experiment [14], in [8], in [15] and in experiment [9] was inactive. Moreover, the compound was called inactive in experiment [16].

In the case of `CCCCOC(=O)[C@@H](C)Oc1ccc(Oc2ccc(C#N)cc2F)cc1`, the compound was classed as inactive in experiment [1], in experiment [3], in experiment [4], in experiment [12], in [7] and in experiment [14]. The compound was classed as inactive in experiment [8], in experiment [9], in experiment [16] and in experiment [17]. Moreover, the AC50 in experiment [2] is 2.1 µM (active).

With `CCOP(=S)(OCC)SCCSCC`, the compound was classed as inactive in experiment [1], in experiment [2], in experiment [3], in experiment [12], in experiment [18] and in experiment [8]. Also, the outcome in experiment [9] and in experiment [17] was inactive. Moreover, the values for the AC50 in experiment [11] and in experiment [5] were 14.1 µM (active) and 6.62 µM (active), respectively.

`Cc1nn(-c2cc(NS(C)(=O)=O)c(Cl)cc2Cl)c(=O)n1C(F)F`: the compound was called inactive in [1], in experiment [4], in experiment [5], in experiment [19], in [9] and in experiment [17]. For the same compound, the AC50 in experiment [2] was 56.9 µM (active); in experiment [3], 1.62 µM (active); in experiment [6] it was 4.18 µM (active); in [10] it was 6.7 µM (active).

As for `CCOP(=O)(OCC)Oc1cc(C)nc(C(C)C)n1`, the call in experiment [1], in experiment [3], in [4], in experiment [12], in experiment [14] and in experiment [8] was inactive. In [17], the compound was called inactive. The figures for the AC50 in [2], in [5] and in [6] were 38.2 µM (active), 30.7 µM (active) and 20 µM (active), respectively.

For the compound `CC(C)[C@H](C(=O)O[C@H](C#N)c1cccc(Oc2ccccc2)c1)c1ccc(Cl)cc1`, the compound was called inactive in [1], in experiment [3], in experiment [4], in experiment [5], in experiment [8] and in [9]. Besides, the AC50 is 0.166 µM (active) in experiment [2] and 8.04 µM (active) in experiment [10].

As for `CCOP(=S)(OCC)OC(Cl)C(Cl)(Cl)Cl` (configuration not stated), the outcome in experiment [1], in experiment [4], in experiment [12], in [14], in experiment [8] and in experiment [9] was inactive. The AC50 is 4.82 µM (active) in [2], 10.5 µM (active) in experiment [3], 15.5 µM (active) in experiment [5] and 6.19 µM (active) in [7].

As for `CCc1cccc(C)c1N(C(=O)CCl)C(C)COC` (configuration not stated), the compound was called inactive in experiment [1], in [4], in experiment [12], in experiment [13] and in experiment [9]. In addition, the AC50 is 50.9 µM (active) in [2]; 0.477 µM (active) in experiment [3]; 3.97 µM (active) in experiment [5]; 1.61 µM (active) in experiment [6]; 8.71 µM (active) in [7].
